For assay [1], the target named is Lysosomal acid glucosylceramidase (Homo sapiens) (UniProt P04062). The assay can be described thus: Glucocerebrosidase-p2 (AID 348; in the data active = potency below about 10 µM; note: potency is the fitted concentration of half-maximal effect). As to conditions: purified GBA, blue fluorogenic substrate, 40 min. A digest of the protocol:
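Normal human glucocerebrosidase (0.2 nM) with blue fluorogenic substrate (80 uM final) in citrate/phosphate pH 5.9 with 10mM sodium taurocholate, 0.01% tween-20; 40 min RT, NaOH/glycine stop; fluorescence Ex 365/Em 440; AC50 from a titration from 0.6 nM upwards.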

Assay [2] has as its target Cytochrome P450 1A2 (Homo sapiens) (UniProt P05177). The assay can be described thus: p450-cyp1a2 (AID 410; calls by dose curve; note: potency is the fitted concentration of half-maximal effect). The conditions noted are these: recombinant CYP1A2, luciferin-ME demethylation, luminescence; series mostly up to 57 µM. In a few lines:
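Luminescent demethylation readout: Luciferin-ME (100uM, equal to Km) turned over by 20nM CYP1A2 for 60 min at room temperature after NADPH regeneration addition, following 10 min compound preincubation. Normalization used 57 uM furafylline as full inhibition.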

Assay [3] in a line: Stat Signaling Pathway (AID 446; active = well fitted curve in either direction with a large enough effect, not every such curve was filed as active;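 note: ME-180 cervical cancer cells given 40 pM IL-6 alongside compound; SIE-controlled beta-lactamase reporter measured as 460/530 nm FRET emission ratio; % is set by controls: 0 for no effect and ±100 for the full control effect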). The conditions noted are these: ME-180 SIE beta-lactamase reporter, IL-6 stimulated, 5 h; at 7.69 µM (top of the series) unless noted. A digest of the protocol: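 Compound effects on IL-6-induced STAT reporter activity were measured in ME-180 cells. After overnight culture, cells were co-treated with 40 pM IL-6 for 5 hrs before beta-lactamase substrate loading at room temperature.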

Assay [4] deals with Glucocorticoid receptor (Homo sapiens) (UniProt P04150). Put plainly: GR-GFP Redistribution (AID 450;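 active = compounds whose dose series gives a full or clear partial fitted curve of increased nuclear translocation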; note: potency is the fitted concentration of half-maximal effect). As to conditions: U2OS GR-GFP nuclear translocation, laser cytometry, 2 h.
Sequence of Glucocorticoid receptor (Homo sapiens) (P04150 whole entry, looked up): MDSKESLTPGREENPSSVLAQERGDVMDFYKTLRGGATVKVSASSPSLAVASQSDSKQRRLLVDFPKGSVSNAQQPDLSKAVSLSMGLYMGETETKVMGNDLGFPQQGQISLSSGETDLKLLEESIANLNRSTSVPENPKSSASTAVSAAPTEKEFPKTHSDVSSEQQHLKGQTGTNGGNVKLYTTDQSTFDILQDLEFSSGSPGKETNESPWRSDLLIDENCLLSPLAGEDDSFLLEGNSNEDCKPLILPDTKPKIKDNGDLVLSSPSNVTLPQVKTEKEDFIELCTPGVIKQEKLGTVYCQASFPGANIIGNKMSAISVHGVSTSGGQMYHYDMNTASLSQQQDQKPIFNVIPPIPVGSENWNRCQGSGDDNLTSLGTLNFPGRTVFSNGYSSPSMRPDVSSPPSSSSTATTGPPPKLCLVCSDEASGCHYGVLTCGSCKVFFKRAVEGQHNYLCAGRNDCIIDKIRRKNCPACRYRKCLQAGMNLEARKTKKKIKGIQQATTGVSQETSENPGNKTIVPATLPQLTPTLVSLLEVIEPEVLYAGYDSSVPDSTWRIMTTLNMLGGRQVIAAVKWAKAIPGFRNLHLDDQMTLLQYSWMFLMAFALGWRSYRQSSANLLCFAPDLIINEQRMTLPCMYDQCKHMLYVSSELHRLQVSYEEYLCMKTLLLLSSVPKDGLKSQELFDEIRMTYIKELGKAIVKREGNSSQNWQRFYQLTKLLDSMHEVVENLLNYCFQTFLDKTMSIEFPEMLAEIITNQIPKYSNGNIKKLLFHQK
Assay [5] shares this target. The assay can be described thus: GR-EFC Redistribution (AID 451; calls by dose curve; note: potency is the fitted concentration of half-maximal effect). The conditions noted are these: CHO-K1 GR-EFC translocation, beta-gal luminescence, 2 h. In a few lines:
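Translocation of GR-ED fusion to nuclear EA restores b-gal, read by luminescence after 1 h room-temperature detection. Engineered CHO-K1 biosensor cells, 1,000/well, exposed 2 h at 37 C to titrations up to 46 uM final.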

The target in assay [6] is 3',5'-cyclic-AMP phosphodiesterase 4B (Homo sapiens) (UniProt Q07343). The assay can be described thus: qHTS Assay for Inhibitors of PDE-IV (AID 607; active = well fitted activation curve with a large enough effect in the main read-out, with a control signal flat, not every such curve was filed as active; note: % of control where 0% means no effect). As to conditions: HEK293 ACTOne CNG channel cells, membrane potential fluorescence; series mostly up to 22.9 µM. A digest of the protocol:
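ACTOne HEK293 cells carry a modified cAMP-gated CNG channel and express endogenous PDE4; plated 1000 cells/well, compounds up to 22.9 uM final. Membrane-potential dye fluorescence (ex 535/em 590) was read; parental cells received 10 uM forskolin + 100 uM RO 20-1724.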

For assay [7], the target named is Cytochrome P450 2C9 (Homo sapiens) (UniProt P11712). The assay can be described thus: qHTS Assay for Inhibitors and Substrates of Cytochrome P450 2C9 (AID 883). Note: % is set by controls: 0 for no effect and ±100 for the full control effect; nearly all actives have a fitted effect of over 60% in size. As to conditions: recombinant CYP2C9, luciferin-H luminescence, 60 min; series mostly up to 57.1 µM. A digest of the protocol: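 Luminescent read-out of deoxyluciferin hydroxylation, normalized to 57uM sulphaphenazole (AC100). Reaction: 10nM enzyme, 100uM Luciferin-H (equal to KM), 25mM KPO4, 10 min compound preincubation, then 60 min with NADPH regeneration, both at 37C.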
Sequence of Cytochrome P450 2C9 (Homo sapiens) (P11712 whole entry, looked up): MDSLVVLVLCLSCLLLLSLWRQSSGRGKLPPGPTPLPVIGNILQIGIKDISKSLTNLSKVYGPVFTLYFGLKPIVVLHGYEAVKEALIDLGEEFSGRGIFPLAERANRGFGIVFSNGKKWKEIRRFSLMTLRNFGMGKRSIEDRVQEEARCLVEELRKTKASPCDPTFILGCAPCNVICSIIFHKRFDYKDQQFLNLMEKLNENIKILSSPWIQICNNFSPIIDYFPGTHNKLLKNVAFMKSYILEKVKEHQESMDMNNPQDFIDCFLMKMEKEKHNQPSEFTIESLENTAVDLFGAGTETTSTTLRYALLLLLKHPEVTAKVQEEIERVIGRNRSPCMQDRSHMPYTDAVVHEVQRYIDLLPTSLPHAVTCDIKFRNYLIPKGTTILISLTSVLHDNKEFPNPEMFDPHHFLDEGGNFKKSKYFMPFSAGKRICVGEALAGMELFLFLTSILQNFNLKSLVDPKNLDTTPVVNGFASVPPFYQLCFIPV

Assay [8] addresses Cytochrome P450 3A4 (Homo sapiens) (UniProt P08684). Put plainly: qHTS Assay for Activators of Cytochrome P450 3A4 (AID 885). Note: nearly all actives have a fitted effect of over 65% in size. The conditions noted are these: recombinant CYP3A4, Luciferin-PPXE luminescence, 60 min; series mostly up to 57.1 µM. In a few lines:
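CYP3A4 activity: Luciferin-PPXE O-dealkylation, 25uM substrate, 200mM KPO4, RT throughout. Read-out is luciferase luminescence; higher values reflect activation.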
A general note: Quantitative high-throughput screening tests each substance at several concentrations.

Assay [9] is described as follows: Primary qHTS for small molecule stabilizers of the endoplasmic reticulum resident proteome: Secreted ER Calcium Modulated Protein (SERCaMP) assay (AID 1508630). Note: % is set by controls: 0 for no effect and ±100 for the full control effect. As to conditions: SH-SY5Y GLuc-SERCaMP (Gaussia luciferase released on ER calcium loss) secretion, thapsigargin, luminescence; series mostly up to 38.4 µM. A digest of the protocol:
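The SH-SY5Y reporter protocol was run at 3 concentrations up to 38.3 uM (primary) or 11 concentrations (follow-up): 16 h compound, 100 nM thapsigargin for 4 h, then extracellular luciferase luminescence.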

Assay [10] in a line: AP1 Signaling Pathway (AID 357; active = well fitted curve in either direction with a large enough effect, not every such curve was filed as active;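 note: ME-180 reporter cells stimulated with EGF at its EC50 level; % is set by controls: 0 for no effect and ±100 for the full control effect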). As to conditions: ME-180 AP-1-bla reporter, EGF-induced, beta-lactamase ratio, 5 h; at 7.69 µM (top of the series) unless noted. In a few lines:
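Cells are seeded overnight, exposed to compound titrations and an EC50 level of EGF for 5 hours at 37 °C, then loaded with CCF4 dye for 2.5 hours. Beta-lactamase activity under the AP-1 element is read as a blue/green ratio.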

Assay [11] can be described thus: NFAT Signaling Pathway (AID 444; active = well fitted curve in either direction with a large enough effect, not every such curve was filed as active;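 note: carbachol stimulus at about its EC50 of 1 µM final; % is set by controls: 0 for no effect and ±100 for the full control effect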). As to conditions: Jurkat NFAT-bla M1, carbachol, beta-lactamase ratio, 5 h; at 7.69 µM (top of the series) unless noted. In a few lines:
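Read-out: CCF4 FRET ratio (460 nm/530 nm) after 1 h RT dye loading, used for %activity and AC50 from titration series. Cells: Jurkat NFAT-β-lactamase/M1 line, treated with compound plus 1 uM carbachol for 5 h, 37 °C.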

The target in assay [12] is Mitogen-activated protein kinase 10 (Mus musculus) (UniProt Q61831). The assay can be described thus: JNK3 AlphaScreen Assay (AID 530; active = well fitted curve in either direction with a large enough effect, not every such curve was filed as active). The conditions noted are these: JNK3 lysate, c-Jun phosphorylation; series mostly up to 57.1 µM. A digest of the protocol:
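qHTS titrations with 15 min compound pre-incubation before adding ATP (10 uM final). Read-out: AlphaScreen of Ser73-phosphorylated biotin-GST-cJun using HepG2 lysate JNK3 activated by IL-1β and TNFα.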
Background: Bead proximity is the source of the signal in Alpha formats.

The target in assay [13] is Cytochrome P450 3A4 (Homo sapiens) (UniProt P08684). Put plainly: qHTS Assay for Inhibitors and Substrates of Cytochrome P450 3A4 (AID 884). Note: potency is the fitted concentration of half-maximal effect; nearly all actives have a fitted effect of over 50% in size. The conditions noted are these: recombinant CYP3A4, Luciferin-PPXE luminescence; series mostly up to 57.1 µM. A digest of the protocol:
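Luminescent readout of luciferin produced by CYP3A4 (20 nM) dealkylation of Luciferin-PPXE, 25 uM (its KM). NADPH-driven reaction ran 60 min at RT after 10 min compound preincubation; data scaled to 57 uM ketoconazole as 100% inhibition.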

The nature of assay [14]: qHTS Assay for Identification of Small Molecule Agonists for Hypoxia Response Element Signaling Pathway (AID 914; active = well fitted activation curve with a large enough effect in the signal ratio, with a control signal flat, not every such curve was filed as active; the % refers to the signal ratio; note: potency is the fitted concentration of half-maximal effect). As to conditions: ME-180 (cervical carcinoma) HRE-bla reporter, beta-lactamase ratio, CoCl2, 17 h; activation: active compounds read high. In a few lines:
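AC50 values come from titration-series %Activity, taken as the 460/530nm ratio of CCF4 fluorescence (excitation 405nm). CellSensor HRE-bla ME-180 cells were treated 17 hours at 37 C with compound plus an EC50 level of CoCl2.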

The target in assay [15] is Ubiquitin carboxyl-terminal hydrolase 1 (Homo sapiens) (UniProt O94782). The assay can be described thus: Inhibitors of USP1/UAF1: Pilot qHTS (AID 504865).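 Note: rhodamine fluorescence freed from ubiquitin-rhodamine substrate followed over time; top concentration of the series differs between compounds; % is set by controls: 0 for no effect and ±100 for the full control effect; nearly all actives have a fitted effect of over 35% in size.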 The conditions noted are these: purified USP1/UAF1, Ub-rhodamine cleavage fluorescence; series mostly up to 54.9 µM. In a few lines:
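USP1/UAF1 complex at 1 nM preincubated 15 min at room temperature with compound, then Ub-Rho substrate added at 150 nM final. Fluorescence (480/540 nm) read kinetically in 50 mM HEPES pH 7.8, 0.5 mM EDTA, 1 mM TCEP, 0.1 mg/ml BSA, 0.01% Tween-20.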

From PubChem BioAssay (NCATS) come the findings set out here.

Values without a mark were called inactive. Inconclusive results are not listed. Activity calls are given as the source filed them. Unless noted, calls come from the whole dose curve; as a rule, active = well fitted curve in the direction sought with a large enough effect; inconclusive = small, poorly fitted or top-dose-only effect, or another doubt; inactive = no such curve, though single readings can be large; an effect the other way counts as inactive or inconclusive. Some results are limits rather than exact numbers.

Sequence of Cytochrome P450 1A2 (Homo sapiens) (P05177 whole entry, looked up): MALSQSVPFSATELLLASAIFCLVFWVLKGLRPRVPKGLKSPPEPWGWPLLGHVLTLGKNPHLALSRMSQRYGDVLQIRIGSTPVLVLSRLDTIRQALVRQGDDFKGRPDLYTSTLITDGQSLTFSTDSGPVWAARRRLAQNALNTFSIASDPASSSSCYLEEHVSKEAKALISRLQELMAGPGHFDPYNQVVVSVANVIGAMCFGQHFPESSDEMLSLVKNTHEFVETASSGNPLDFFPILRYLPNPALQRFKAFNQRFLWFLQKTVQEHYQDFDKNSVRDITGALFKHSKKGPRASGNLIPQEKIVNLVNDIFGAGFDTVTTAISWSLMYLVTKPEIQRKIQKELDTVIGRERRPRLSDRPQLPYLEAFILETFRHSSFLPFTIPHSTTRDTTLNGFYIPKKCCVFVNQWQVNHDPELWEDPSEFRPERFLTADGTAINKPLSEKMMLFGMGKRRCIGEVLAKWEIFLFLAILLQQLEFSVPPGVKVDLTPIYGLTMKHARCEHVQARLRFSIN
Sequence of Cytochrome P450 3A4 (Homo sapiens) (P08684 whole entry, looked up): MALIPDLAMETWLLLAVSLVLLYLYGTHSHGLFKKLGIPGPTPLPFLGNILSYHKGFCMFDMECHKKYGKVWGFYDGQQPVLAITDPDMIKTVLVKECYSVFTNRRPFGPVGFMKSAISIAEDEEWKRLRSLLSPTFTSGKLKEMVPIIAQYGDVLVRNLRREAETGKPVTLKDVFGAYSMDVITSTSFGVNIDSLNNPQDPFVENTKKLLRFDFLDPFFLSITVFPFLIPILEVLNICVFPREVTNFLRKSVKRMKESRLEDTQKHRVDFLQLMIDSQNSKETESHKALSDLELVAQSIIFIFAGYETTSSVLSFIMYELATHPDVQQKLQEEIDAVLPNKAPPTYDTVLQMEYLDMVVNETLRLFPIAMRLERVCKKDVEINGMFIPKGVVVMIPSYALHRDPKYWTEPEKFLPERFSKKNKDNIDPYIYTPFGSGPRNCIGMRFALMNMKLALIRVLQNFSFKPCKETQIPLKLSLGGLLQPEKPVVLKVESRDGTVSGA
Sequence of 3',5'-cyclic-AMP phosphodiesterase 4B (Homo sapiens) (Q07343 whole entry, looked up): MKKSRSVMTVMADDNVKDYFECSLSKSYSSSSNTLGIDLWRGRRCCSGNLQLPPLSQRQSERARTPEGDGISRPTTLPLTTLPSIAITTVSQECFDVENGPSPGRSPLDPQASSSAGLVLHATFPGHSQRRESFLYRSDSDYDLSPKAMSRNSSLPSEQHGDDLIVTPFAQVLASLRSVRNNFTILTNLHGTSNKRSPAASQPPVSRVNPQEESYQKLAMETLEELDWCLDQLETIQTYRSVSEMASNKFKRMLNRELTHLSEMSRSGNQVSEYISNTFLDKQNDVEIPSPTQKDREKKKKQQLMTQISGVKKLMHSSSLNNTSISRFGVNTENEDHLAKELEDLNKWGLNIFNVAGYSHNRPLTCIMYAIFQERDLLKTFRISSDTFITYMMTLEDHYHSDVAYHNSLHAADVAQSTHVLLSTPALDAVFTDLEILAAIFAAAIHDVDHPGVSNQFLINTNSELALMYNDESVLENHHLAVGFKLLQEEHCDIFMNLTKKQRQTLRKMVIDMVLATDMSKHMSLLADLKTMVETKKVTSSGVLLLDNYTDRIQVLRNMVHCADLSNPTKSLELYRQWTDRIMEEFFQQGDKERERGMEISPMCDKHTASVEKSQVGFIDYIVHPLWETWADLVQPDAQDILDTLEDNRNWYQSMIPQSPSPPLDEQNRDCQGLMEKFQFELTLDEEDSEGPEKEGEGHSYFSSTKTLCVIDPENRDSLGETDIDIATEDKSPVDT
Sequence of Lysosomal acid glucosylceramidase (Homo sapiens) (P04062 whole entry, looked up): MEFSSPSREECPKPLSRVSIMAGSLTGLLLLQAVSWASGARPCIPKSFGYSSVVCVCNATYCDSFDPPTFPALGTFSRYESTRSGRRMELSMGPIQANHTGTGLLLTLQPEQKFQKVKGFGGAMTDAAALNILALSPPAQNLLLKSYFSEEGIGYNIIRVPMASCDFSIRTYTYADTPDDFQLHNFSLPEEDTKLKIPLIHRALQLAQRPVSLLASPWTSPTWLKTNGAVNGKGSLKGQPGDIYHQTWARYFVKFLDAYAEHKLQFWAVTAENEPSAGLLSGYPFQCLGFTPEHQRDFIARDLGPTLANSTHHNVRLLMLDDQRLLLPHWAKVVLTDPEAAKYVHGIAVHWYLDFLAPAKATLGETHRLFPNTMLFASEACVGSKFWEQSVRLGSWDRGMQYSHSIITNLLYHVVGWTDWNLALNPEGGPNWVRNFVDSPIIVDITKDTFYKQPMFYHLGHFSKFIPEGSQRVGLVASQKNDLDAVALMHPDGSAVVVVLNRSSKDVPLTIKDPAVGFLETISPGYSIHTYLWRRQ
Sequence of Ubiquitin carboxyl-terminal hydrolase 1 (Homo sapiens) (O94782 whole entry, looked up): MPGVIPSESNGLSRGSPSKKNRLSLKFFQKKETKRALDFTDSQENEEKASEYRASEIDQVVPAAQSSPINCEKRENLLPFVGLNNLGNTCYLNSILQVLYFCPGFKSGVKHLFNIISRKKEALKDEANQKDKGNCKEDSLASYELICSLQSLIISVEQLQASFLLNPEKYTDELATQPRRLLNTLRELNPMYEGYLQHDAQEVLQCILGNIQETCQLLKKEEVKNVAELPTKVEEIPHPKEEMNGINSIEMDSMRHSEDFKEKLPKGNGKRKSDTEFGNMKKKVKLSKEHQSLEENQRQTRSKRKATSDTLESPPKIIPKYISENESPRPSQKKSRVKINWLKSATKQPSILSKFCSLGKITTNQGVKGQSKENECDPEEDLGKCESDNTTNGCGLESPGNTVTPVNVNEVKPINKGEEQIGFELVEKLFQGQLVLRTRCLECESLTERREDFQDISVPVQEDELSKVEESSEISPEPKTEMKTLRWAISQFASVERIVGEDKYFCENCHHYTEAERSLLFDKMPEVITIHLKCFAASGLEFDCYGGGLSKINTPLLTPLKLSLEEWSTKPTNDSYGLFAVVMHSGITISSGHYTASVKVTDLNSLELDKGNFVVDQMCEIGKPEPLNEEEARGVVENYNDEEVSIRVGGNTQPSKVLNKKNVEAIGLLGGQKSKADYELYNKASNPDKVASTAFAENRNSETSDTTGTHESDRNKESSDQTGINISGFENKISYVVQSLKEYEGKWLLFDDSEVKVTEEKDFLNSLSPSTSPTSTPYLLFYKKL

Consider `CCNc1ncc2nc(-c3ccccc3)c(=O)n(Cc3ccc(F)cc3)c2n1`, for which the Potency is over 11.4 µM in assay [1], 3.16 µM (active) in [2], over 9.22 µM in assay [4] and over 46 µM in assay [5]. Also, the activity, negative = inhibition in assay [3] is 82.9% [activator] (active). Further, the Potency entry in assay [6], in [7] and in [8] was “inactive” throughout. Moreover, the result in assay [9] was inactive.
Turning to `COc1ccc(Oc2ncc3ncc(=O)n(CCc4ccccc4)c3n2)cc1`, the values for the activity change, negative = inhibition in assay [10] and in [11] were -14.7% and -16.6%, respectively. The Potency in [2] was 0.631 µM (active); in assay [4] it was over 9.22 µM; in assay [5], over 46 µM; in assay [13], 1.26 µM (active). Moreover, the activity, negative = inhibition in [3] was 3.46%. For the same compound, the Potency entry in assay [12] and in assay [8] was “inactive” throughout. Besides, in [9], the result was inactive.
Turning to `O=S(=O)(c1ccccc1)N1CCC2(CCCN(Cc3cc(C(F)(F)F)cc(C(F)(F)F)c3)C2)CC1`, the Potency is over 11.4 µM in [1] and over 46 µM in assay [5]. Further, in assay [3], the activity, negative = inhibition is 5.03%. Further, the Potency entry in assay [12] and in [6] was “inactive” each time. Further, the result in assay [9] was inactive.
On to `CCNc1ncc2nc(-c3cc(F)cc(F)c3)c(=O)n(-c3ccccc3)c2n1`, for which the Potency in [1] is over 11.4 µM; in assay [4] it was over 9.22 µM; in assay [5], over 46 µM; in [14], 2.51 µM (active). Further, the Potency entry in assay [12] and in assay [8] was “inactive” each time. Moreover, in [9], the result was inactive.
As for `COc1ccc(C(=O)N2CCC3(CCN(C(=O)Nc4cccc(C#N)c4)CC3)CC2)cc1`, the Potency was over 11.4 µM in assay [1] and over 46 µM in assay [5]. In addition, the activity, negative = inhibition in assay [3] is -23.9%. Besides, the outcome in [9] was inactive.
Regarding `COc1ccc(-n2c(=O)c(-c3cc(F)cc(F)c3)nc3cnc(N4CCNCC4)nc32)cc1`, the Potency in [1] is over 11.4 µM; in [2] it was 12.6 µM (active); in assay [4], over 9.22 µM; in assay [5] it was over 46 µM; in assay [14], 3.16 µM (active). In addition, the Potency entry in assay [12], in assay [6] and in assay [8] was “inactive” each time. In addition, the outcome in assay [9] was inactive.
Take `O=c1c(-c2ccc(Cl)cc2)nc2cnc(N3CCNCC3)nc2n1Cc1ccc(F)cc1`: the Potency was over 11.4 µM in assay [1], 15.8 µM (active) in [2], over 9.22 µM in [4] and over 46 µM in assay [5]. For the same compound, the Potency entry in [6] and in assay [8] was “inactive” in each case. Further, the result in assay [9] was inactive.
Take `COc1ccc(-c2nc3cnc(N(C)C)nc3n(CCc3ccccc3)c2=O)cc1`: the Potency in assay [1] was over 11.4 µM; in assay [2], 1.26 µM (active); in assay [5] it was over 46 µM; in [14], 0.794 µM (active). For the same compound, in assay [3], the activity, negative = inhibition was 121% [activator] (active). In assay [6], the Potency result was “inactive”. The outcome in assay [9] was inactive.
On to `COc1cccc(Nc2ncc3nc(-c4ccc(F)cc4)c(=O)n(C[C@H]4CCCO4)c3n2)c1`, for which the Potency was over 11.4 µM in assay [1], over 9.22 µM in assay [4] and over 46 µM in [5]. Also, the activity change, negative = inhibition in assay [11] is -9.67%. Also, the activity, negative = inhibition in assay [3] is -5.57%. For the same compound, the Potency result in assay [12] and in assay [6] was “inactive” each time. Further, in assay [9], the outcome was inactive.
For the compound `CCNc1ncc2nc(-c3ccc(Cl)cc3)c(=O)n(Cc3cccs3)c2n1`, the Potency is over 11.4 µM in [1], over 9.22 µM in assay [4], over 46 µM in assay [5] and 0.126 µM (active) in [14]. The Potency result in assay [12] and in [15] was “inactive” each time. Moreover, the outcome in assay [9] was inactive.
